From PubChem BioAssay (Tox21)
Inconclusive results are not listed. Calls of active or inactive are those of the source. Unless noted, calls follow the shape of the dose curve; as a rule, active = well fitted curve in the direction sought with a large enough effect in the repeat runs; inconclusive = weak or mixed curves; inactive = no such curve, though single readings can be large; an effect the other way counts as inactive or inconclusive.

Legend:
[1] = qHTS assay to identify small molecule that activate the aryl hydrocarbon receptor (AhR) signaling pathway - cell viability counter screen (AID 743086); also: nearly all actives have a fitted effect of over 45% in size; also: potency is read from the fitted curve at half-maximal effect
Summary of the method: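 HepG2-AhR-luc (HG2L7.5c1) cells, 4000/well, treated 24 h at 37 C with compound; viability measured as CellTiter-Fluor fluorescence after 30 min in the same wells as the luciferase read.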

[2] = biological target: Peroxisome proliferator-activated receptor gamma (Homo sapiens) (UniProt P37231); experiment: qHTS assay to identify small molecule agonists of the peroxisome proliferator-activated receptor gamma (PPARg) signaling pathway (AID 743094; active = well fitted activation curve with a large enough effect in the signal ratio in the repeat runs, not every such curve was filed as active; the % refers to the signal ratio)
Summary of the method: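 HEK293H PPARg-bla cells, 5 h settle at 37C/5% CO2; compound (DMSO) 17 h, 37C; B/G FRET substrate 1 h RT; fluorescence intensity read-out. qHTS format.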

[3] = biological target: Peroxisome proliferator-activated receptor gamma (Homo sapiens) (UniProt P37231); experiment: qHTS assay to identify small molecule antagonists of the peroxisome proliferator-activated receptor gamma (PPARg) signaling pathway (AID 743191; calls by dose curve; also: series mostly up to about 63 µM; nearly all actives have a fitted effect of over 30% in size)
Summary of the method: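 GeneBLAzer PPARg UAS-bla HEK293H cells, 5 h post-plating, exposed to compounds 17 h at 37C. LiveBLAzer B/G FRET substrate added for 1 h at room temperature; beta-lactamase reporter read by fluorescence intensity.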

[4] = qHTS assay to identify small molecule antagonists of the peroxisome proliferator-activated receptor gamma (PPARg) signaling pathway - cell viability counter screen (AID 743194); also: nearly all actives have a fitted effect of over 55% in size
Summary of the method: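 Cytotoxicity counter screen in PPARg-bla HEK293H cells, same wells as reporter assay. Compounds plus 50 nM rosiglitazone (final) for 17 h at 37 C, then viability read by CellTiter-Glo luminescence.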

[5] = qHTS assay for small molecule agonists of the antioxidant response element (ARE) signaling pathway (AID 743202; active = well fitted activation curve with a large enough effect in the signal ratio in the repeat runs, not every such curve was filed as active; the % refers to the signal ratio)
Summary of the method: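 HepG2 ARE-bla cells; 16 h treatment at 37 C; FRET-based beta-lactamase fluorescence read after 2 h substrate incubation at room temperature.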

[6] = qHTS assay for small molecule agonists of the antioxidant response element (ARE) signaling pathway - cell viability counter screen (AID 743203; calls by dose curve; also: nearly all actives have a fitted effect of over 55% in size; also: potency is read from the fitted curve at half-maximal effect)
Summary of the method: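 Luminescence read-out (CellTiter-Glo, 30 min at room temperature) measured cell viability in the same wells as the ARE beta-lactamase reporter. HepG2 ARE-bla cells were treated with compounds for 16 hrs at 37C/5% CO2.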

[7] = qHTS assay for small molecule activators of the heat shock response signaling pathway - cell viability counter screen (AID 743209); also: nearly all actives have a fitted effect of over 50% in size; also: potency is read from the fitted curve at half-maximal effect
Summary of the method: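 HSE-bla HeLa; 1500 cells/well; overnight 37 C, 5% CO2; compound 5 h 37 C; LiveBLAzer B/G substrate 2.5 h RT; CellTiter-Glo 30 min RT; luminescence.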

[8] = qHTS assay for small molecule activators of the heat shock response signaling pathway (AID 743210; active = well fitted activation curve with a large enough effect in the signal ratio in the repeat runs, with a control signal flat, not every such curve was filed as active; the % refers to the signal ratio;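 also: HeLa cells with beta-lactamase reporter driven by heat shock elements; series mostly up to about 63 µM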)
Summary of the method: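 Following overnight attachment, HSE-bla HeLa cells received test compounds for 5 h at 37 C; beta-lactamase activity was then detected via FRET substrate fluorescence.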

[9] = qHTS assay to identify small molecule agonists of the peroxisome proliferator-activated receptor delta (PPARd) signaling pathway - cell viability counter screen (AID 743211); also: nearly all actives have a fitted effect of over 55% in size; also: potency is read from the fitted curve at half-maximal effect
Summary of the method: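 Viability of GeneBLAzer PPARd UAS-bla HEK293H cells was assessed after 17 h compound incubation at 37C, using CellTiter-Glo reagent added after the reporter read and luminescence recorded 30 min later.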

[10] = qHTS assay to identify small molecule antagonists of the peroxisome proliferator-activated receptor delta (PPARd) signaling pathway - cell viability counter screen (AID 743213); also: nearly all actives have a fitted effect of over 50% in size; also: potency is read from the fitted curve at half-maximal effect
Summary of the method: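 Agonist-stimulated (L165041, 300 nM final) HEK293H PPARd UAS-bla cells are exposed to compounds for 17 h at 37 C, and ATP-based luminescence (CellTiter-Glo) from the same wells reports cytotoxicity.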

[11] = qHTS assay to identify small molecule agonists of the farnesoid-X-receptor (FXR) signaling pathway - cell viability counter screen (AID 743218); also: nearly all actives have a fitted effect of over 45% in size; also: potency is read from the fitted curve at half-maximal effect
Summary of the method: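 Luminescence from CellTiter-Glo, read after 30 min at RT, reports viability of GeneBLAzer FXR-UAS-bla HEK 293T cells treated 16 h with compounds in the wells used for the beta-lactamase reporter.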

[12] = biological target: Bile acid receptor (Homo sapiens) (UniProt Q96RI1); experiment: qHTS assay to identify small molecule agonists of the farnesoid-X-receptor (FXR) signaling pathway (AID 743220; active = well fitted activation curve with a large enough effect in the signal ratio in the repeat runs, not every such curve was filed as active; the % refers to the signal ratio)
Summary of the method: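 FXR-UAS-bla HEK 293T cells carrying a UAS-driven beta-lactamase reporter were plated for 5 h at 37C/5% CO2, then exposed to DMSO-dissolved Tox21 10K compounds for 16 h at 37C. A LiveBLAzer B/G FRET substrate was loaded for 2 h at room temperature before fluorescence reading.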

[13] = qHTS assay to identify small molecule antagonists of the farnesoid-X-receptor (FXR) signaling pathway - cell viability counter screen (AID 743221; active = well fitted cell-killing curve with a large enough effect in the repeat runs, not every such curve was filed as active; also: nearly all actives have a fitted effect of over 50% in size)
Summary of the method: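 Quantitative HTS of the Tox21 10K library run in parallel with the beta-lactamase reporter read. HEK 293T cells carrying a UAS-driven bla reporter got compound and 50 uM CDCA (final) for 16 h; ATP-based luminescence followed.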

[14] = biological target: Vitamin D3 receptor (Homo sapiens) (UniProt P11473); experiment: qHTS assay to identify small molecule agonists of the vitamin D receptor (VDR) signaling pathway (AID 743222; calls by dose curve)
Summary of the method: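 Beta-lactamase reporter readout (LiveBLAzer B/G FRET, 2 h RT) in VDR-bla cells after 16 h compound treatment at 37C, 5% CO2; cells pre-incubated 4 h before pin transfer of DMSO solutions.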

[15] = biological target: Vitamin D3 receptor (Homo sapiens) (UniProt P11473); experiment: qHTS assay to identify small molecule antagonists of the vitamin D receptor (VDR) signaling pathway (AID 743223; active = well fitted inhibition curve with a large enough effect in the signal ratio in the repeat runs, not every such curve was filed as active; the % refers to the signal ratio)
Summary of the method: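 Fluorescence from LiveBLAzer B/G FRET substrate, read after 2 h at room temperature, reflects beta-lactamase reporter activity in VDR-bla cells treated 16 h at 37C with compounds and agonist 1alpha,25-dihydroxyvitamin D3 (3 nM final).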

[16] = qHTS assay to identify small molecule agonists of the vitamin D receptor (VDR) signaling pathway - cell viability counter screen (AID 743224); also: nearly all actives have a fitted effect of over 50% in size; also: potency is read from the fitted curve at half-maximal effect
Summary of the method: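 Cytotoxicity counter screen: VDR-bla cells, 16 h compound exposure at 37C, 5% CO2; CellTiter-Glo luminescence, 30 min RT, same wells as bla read.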

[17] = biological target: Aryl hydrocarbon receptor (Homo sapiens) (UniProt P35869); experiment: qHTS assay to identify small molecule that activate the aryl hydrocarbon receptor (AhR) signaling pathway (AID 743085);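 also: HG2L7.5c1 human HepG2 liver cells with stably integrated DRE-driven firefly reporter; series mostly up to about 70 µM; nearly all actives have a fitted effect of over 15% in size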
Summary of the method: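 Steps: seed HepG2-AhR-luc cells; allow 5 h at 37C; pin-transfer test compound or vehicle; incubate 24 h at 37C; add viability dye (30 min, 37C) and read fluorescence; add luciferase substrate (30 min, RT) and read luminescence.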

[18] = biological target: Peroxisome proliferator-activated receptor delta (Homo sapiens) (UniProt Q03181); experiment: qHTS assay to identify small molecule agonists of the peroxisome proliferator-activated receptor delta (PPARd) signaling pathway (AID 743212; calls by dose curve)
Summary of the method: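 Tox21 library screened in GeneBLAzer PPARd UAS-bla HEK293H cells. After compound treatment at 37 C, a FRET-based beta-lactamase substrate was applied for 2 h and fluorescence recorded.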

[19] = biological target: Bile acid receptor (Homo sapiens) (UniProt Q96RI1); experiment: qHTS assay to identify small molecule antagonists of the farnesoid-X-receptor (FXR) signaling pathway (AID 743217; active = well fitted inhibition curve with a large enough effect in the signal ratio in the repeat runs, not every such curve was filed as active; the % refers to the signal ratio)
Summary of the method: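 Read-out: beta-lactamase FRET fluorescence (LiveBLAzer B/G substrate, 2 h, room temperature) in GeneBLAzer FXR-UAS-bla HEK 293T cells. Compounds were co-dosed with 50 uM chenodeoxycholic acid (final) and incubated 16 h at 37 °C.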

[20] = biological target: Peroxisome proliferator-activated receptor delta (Homo sapiens) (UniProt Q03181); experiment: qHTS assay to identify small molecule antagonists of the peroxisome proliferator-activated receptor delta (PPARd) signaling pathway (AID 743215; active = well fitted inhibition curve with a large enough effect in the signal ratio in the repeat runs, not every such curve was filed as active; the % refers to the signal ratio; also: series mostly up to about 62 µM)
Summary of the method: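 HEK293H GeneBLAzer PPARd UAS-bla reporter cells; cpd + L165041 300 nM final, 17 h 37 C; LiveBLAzer B/G FRET substrate 2 h RT; fluorescence intensity read-out. Antagonist mode.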

Measured: Potency

Sequence of Peroxisome proliferator-activated receptor delta (Homo sapiens) (Q03181 whole entry, looked up): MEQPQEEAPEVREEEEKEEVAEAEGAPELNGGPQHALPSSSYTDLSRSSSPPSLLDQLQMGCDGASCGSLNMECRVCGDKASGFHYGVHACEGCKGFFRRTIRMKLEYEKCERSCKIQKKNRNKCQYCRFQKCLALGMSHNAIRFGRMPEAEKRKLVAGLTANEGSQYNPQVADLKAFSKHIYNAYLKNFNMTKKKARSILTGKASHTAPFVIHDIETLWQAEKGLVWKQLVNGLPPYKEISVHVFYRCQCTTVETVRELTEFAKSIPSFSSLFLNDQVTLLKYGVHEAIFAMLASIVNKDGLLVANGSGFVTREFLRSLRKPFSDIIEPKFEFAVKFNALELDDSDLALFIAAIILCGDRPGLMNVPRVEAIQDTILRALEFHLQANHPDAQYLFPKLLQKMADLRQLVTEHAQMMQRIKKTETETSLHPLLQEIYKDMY
Sequence of Aryl hydrocarbon receptor (Homo sapiens) (P35869 whole entry, looked up): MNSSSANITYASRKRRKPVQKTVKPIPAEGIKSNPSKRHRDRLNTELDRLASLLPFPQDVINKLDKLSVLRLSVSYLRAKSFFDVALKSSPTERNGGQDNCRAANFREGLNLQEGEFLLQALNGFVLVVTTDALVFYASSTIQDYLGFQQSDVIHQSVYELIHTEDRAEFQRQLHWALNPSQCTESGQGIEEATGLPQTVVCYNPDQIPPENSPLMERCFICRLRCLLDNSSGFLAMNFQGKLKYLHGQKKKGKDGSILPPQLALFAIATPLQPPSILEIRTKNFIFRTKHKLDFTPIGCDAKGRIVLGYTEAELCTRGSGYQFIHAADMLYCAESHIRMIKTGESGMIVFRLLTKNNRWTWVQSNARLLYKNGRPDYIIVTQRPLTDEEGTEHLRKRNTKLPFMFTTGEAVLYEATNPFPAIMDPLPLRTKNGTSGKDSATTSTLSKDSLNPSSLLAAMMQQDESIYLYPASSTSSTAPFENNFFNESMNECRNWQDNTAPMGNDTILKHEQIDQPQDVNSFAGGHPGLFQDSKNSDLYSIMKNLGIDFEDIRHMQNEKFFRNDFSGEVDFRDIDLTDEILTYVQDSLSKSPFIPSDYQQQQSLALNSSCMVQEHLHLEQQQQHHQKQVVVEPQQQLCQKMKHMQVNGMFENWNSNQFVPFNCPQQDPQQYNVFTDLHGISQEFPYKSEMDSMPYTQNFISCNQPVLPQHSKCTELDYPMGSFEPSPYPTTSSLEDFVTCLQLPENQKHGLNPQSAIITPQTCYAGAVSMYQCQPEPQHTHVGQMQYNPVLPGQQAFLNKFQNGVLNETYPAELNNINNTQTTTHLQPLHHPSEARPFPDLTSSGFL
Sequence of Vitamin D3 receptor (Homo sapiens) (P11473 whole entry, looked up): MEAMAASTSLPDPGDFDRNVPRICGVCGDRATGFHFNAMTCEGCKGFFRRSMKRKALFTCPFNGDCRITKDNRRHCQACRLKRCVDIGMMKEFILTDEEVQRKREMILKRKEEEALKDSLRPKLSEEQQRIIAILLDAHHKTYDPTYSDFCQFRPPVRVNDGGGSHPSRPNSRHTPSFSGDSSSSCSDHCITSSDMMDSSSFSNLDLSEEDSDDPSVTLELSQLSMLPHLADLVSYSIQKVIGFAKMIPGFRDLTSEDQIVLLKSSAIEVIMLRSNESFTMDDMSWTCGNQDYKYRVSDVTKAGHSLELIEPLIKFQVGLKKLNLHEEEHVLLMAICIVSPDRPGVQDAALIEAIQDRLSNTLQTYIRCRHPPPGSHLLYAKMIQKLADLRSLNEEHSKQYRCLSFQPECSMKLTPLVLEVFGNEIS
Sequence of Peroxisome proliferator-activated receptor gamma (Homo sapiens) (P37231 whole entry, looked up): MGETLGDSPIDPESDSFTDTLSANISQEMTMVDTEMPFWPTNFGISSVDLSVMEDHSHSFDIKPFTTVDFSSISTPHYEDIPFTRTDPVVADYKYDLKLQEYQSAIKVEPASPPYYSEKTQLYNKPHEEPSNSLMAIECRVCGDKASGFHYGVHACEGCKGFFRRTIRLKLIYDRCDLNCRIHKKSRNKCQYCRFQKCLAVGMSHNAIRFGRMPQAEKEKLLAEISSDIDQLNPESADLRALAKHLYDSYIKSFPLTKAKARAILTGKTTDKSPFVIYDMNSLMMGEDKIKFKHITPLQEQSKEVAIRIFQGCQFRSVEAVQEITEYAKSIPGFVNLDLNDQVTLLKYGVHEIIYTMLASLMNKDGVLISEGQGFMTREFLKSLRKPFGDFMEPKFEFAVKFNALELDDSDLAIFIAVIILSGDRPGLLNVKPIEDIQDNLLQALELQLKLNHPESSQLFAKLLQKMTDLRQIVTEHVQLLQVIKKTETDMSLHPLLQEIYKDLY
Sequence of Bile acid receptor (Homo sapiens) (Q96RI1 whole entry, looked up): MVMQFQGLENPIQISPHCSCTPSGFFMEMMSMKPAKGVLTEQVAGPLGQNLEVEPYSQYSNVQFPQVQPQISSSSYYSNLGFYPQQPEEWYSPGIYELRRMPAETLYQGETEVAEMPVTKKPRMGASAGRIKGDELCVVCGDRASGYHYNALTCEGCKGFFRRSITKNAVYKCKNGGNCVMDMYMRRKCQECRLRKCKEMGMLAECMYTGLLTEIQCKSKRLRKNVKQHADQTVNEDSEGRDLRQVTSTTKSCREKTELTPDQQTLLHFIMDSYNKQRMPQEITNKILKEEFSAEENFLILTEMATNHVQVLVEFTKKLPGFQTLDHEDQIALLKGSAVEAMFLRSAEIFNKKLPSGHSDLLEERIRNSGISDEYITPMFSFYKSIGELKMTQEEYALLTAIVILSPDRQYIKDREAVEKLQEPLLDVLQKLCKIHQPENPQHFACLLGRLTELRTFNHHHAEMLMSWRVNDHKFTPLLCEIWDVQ

Cc1cc(S(=O)(=O)O)ccc1N=Nc1c(O)ccc2ccccc12
inactive: [2] | [3] | [4] | [5] | [6] | [7] | [8] | [9] | [10] | [11] | [12] | [13] | [14] | [15] | [16]
active: [1] 24.3 µM

COc1ccccc1N=Nc1c(S(=O)(=O)O)cc2cc(S(=O)(=O)O)cc(NC(C)=O)c2c1O
active: [1] 22.9 µM
inactive: [2] | [3] | [4] | [5] | [6] | [7] | [8] | [9] | [10] | [11] | [13] | [14] | [15] | [16]

CNCCCC1c2ccccc2C=Cc2ccccc21
inactive: [17] | [1] | [4] | [6] | [7] | [8] | [15]
active: [9] 10.6 µM | [10] 23.7 µM | [11] 23.7 µM | [16] 29.8 µM

CC[C@H](NC(=O)c1cc(F)ccc1NS(=O)(=O)c1cccc2cccnc12)c1ccccc1
inactive: [17] | [1] | [4] | [6] | [7] | [8] | [9] | [18] | [11] | [13] | [15] | [16]

CN(C)CCOC1=Cc2ccccc2Sc2ccc(Cl)cc21
active: [9] 26.6 µM | [10] 26.6 µM
inactive: [17] | [4] | [5] | [6] | [7] | [8] | [18] | [19] | [14] | [16]

CCC(Cc1ccccc1)(C(=O)c1ccc(N2CCOCC2)cc1)N(C)C (stereo unspecified)
inactive: [17] | [4] | [6] | [8] | [9] | [18] | [10] | [20] | [12] | [13] | [14]

O=C(O)Cc1ccc(-c2ccccc2)cc1
inactive: [17] | [1] | [6] | [7] | [8] | [9] | [18] | [10] | [11] | [13] | [14]

NC(=O)N(O)[C@@H]1COc2cc(OCc3ccccc3)ccc21
inactive: [17] | [2] | [3] | [4] | [5] | [6] | [7] | [8] | [9] | [18] | [10] | [11] | [13] | [16]

CC1C2CC(CC2C2CCCC(O)C2)C1(C)C (stereo unspecified)
active: [6] 61.1 µM | [7] 49 µM | [16] 49 µM
inactive: [17] | [1] | [4] | [18] | [12] | [14]
